Pol beta inh = qHTS Assay for Inhibitors of DNA Polymerase Beta; P06746; Pol beta primer extension/strand displacement, fluorescence kinetic; Potency, µM (highest dose often 114 µM), for inactives: top-dose activity change, negative = inhibition, usual class: inhibitors; actives 1.3% (n = 340,000); AID 485314, 2010; note: % is set by controls: 0 for no effect and ±100 for the full control effect
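Human Pol beta at 10 nM; strand-displacement substrate 50 nM final. Compound exposure 15 min at room temperature before start, reaction 10 min at room temperature.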
FEN1 inhibitor = qHTS Assay for the Inhibitors of Human Flap endonuclease 1 (FEN1); P39748; AID 588795, 2011; Recombinant FEN1 flap cleavage, fluorescence, 15 min; actives 0.35% (n = 390,000); Potency, µM (highest dose often 114 µM), for the others: at the top dose activity change, negative = inhibition, usual class: inhibitors; note: % is set by controls: 0 for no effect and ±100 for the full control effect; nearly all actives have a fitted effect of over 65% in size
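Nuclease activity of 10 nM FEN1 was measured after 15 min of room-temperature exposure to titrated compounds, by adding 50 nM flap substrate and reading plates at 0 and 15 min.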
POLI inh = qHTS for Inhibitors of Polymerase Iota; DNA polymerase iota (Homo sapiens), Q9UNA4; Pol iota fluorescent replication assay, 10 min; Potency, µM (series often up to 115 µM), without a hit: at the highest dose activity, negative = inhibition, actives largely listed as inhibitors; actives 1% (n = 390,000); AID 588590, 2011
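Fluorescent replication assay read twice, at 0 min and 10 min after adding 50 nM (final) substrate. Enzyme (10 nM) and compounds were first incubated 15 min at room temperature; enzyme-free buffer wells were negative controls.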
WRN helicase inh = qHTS for Inhibitors of WRN Helicase. Bifunctional 3'-5' exonuclease/ATP-dependent helicase WRN (Homo sapiens), Q14191. WRN helicase unwinding, fluorescent forked duplex, kinetic. Potency, µM (titrated, usually from 114 µM), inactives show top-dose activity change, negative = inhibition, hits mostly inhibitors. actives 0.46% (n = 360,000). AID 651768, 2012; note: % is set by controls: 0 for no effect and ±100 for the full control effect; nearly all actives have a fitted effect of over 55% in size
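WRN at 20 nM final preincubated with compound 15 min at room temperature; reaction started with 100 nM fluorophore/quencher forked duplex oligonucleotide and 2 mM ATP final. Unwinding followed kinetically by red fluorescence (ex 525, em 598 nm).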
POLH inh = qHTS for Inhibitors of Polymerase Eta; DNA polymerase eta (Homo sapiens), Q9Y253; recombinant Pol eta, fluorescent DNA replication assay; Potency, µM (titrated, usually from 114 µM), inactives show at the highest dose activity change, negative = inhibition, hits mostly inhibitors; actives 1.2% (n = 390,000); note: % is set by controls: 0 for no effect and ±100 for the full control effect
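Pol eta at 10 nM preincubated with compounds 15 min at room temperature; reaction started with fluorescent substrate (50 nM final) and read kinetically at 0 and 10 min.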
POLK inh = qHTS for Inhibitors of Polymerase Kappa; DNA polymerase kappa (Homo sapiens), Q9UBT6; purified Pol kappa, fluorescent DNA synthesis assay, 10 min; Potency, µM (doses to about 107 µM), for the others: at the highest dose activity, negative = inhibition, actives largely listed as inhibitors; actives 0.53% (n = 400,000); AID 588579, 2011; note: % is set by controls: 0 for no effect and ±100 for the full control effect
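Activity was followed as the change in fluorescence between reads at 0 and 10 min after starting the reaction with 50 nM substrate. Beforehand, 10 nM polymerase had been preincubated with compound for 15 min at room temperature.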
The depositor's hits bear a star; ? = inconclusive; / = no result given; ! = not active in a repeat; [ ] = dose if it differs, or a comment. This is a sample that favours compounds with a hit; in the whole collection about 2.4% have one here. Calls come from the whole dose curve; as a rule, active = well fitted curve in the direction sought with a large enough effect; inconclusive = small, poorly fitted or top-dose-only effect, or another doubt; inactive = no such curve, though single readings can be large; an effect the other way counts as inactive or inconclusive. Potency is the fitted concentration of half-maximal effect.

SMILES	Pol beta inh	FEN1 inhibitor	POLI inh	WRN helicase inh	POLH inh	POLK inh
COc1ccccc1CNC(=O)CCCCn1c(=O)c2ccccc2n(Cc2ccccc2F)c1=O	20.2%	-11.4%	-17.1%	/	0.1%	6.6%
Cc1ccc(S(=O)(=O)NCC(=O)N(CC(=O)NCC2CCCO2)Cc2ccco2)cc1 (stereo unspecified)	12.6µM*	15.5%	20.9%	-2.7%[57.1 µM]	-11.9%	-7.7%
O=C(Cn1c(=O)n(Cc2ccco2)c(=O)c2c3c(sc21)CCCC3)Nc1ccccc1	2.4%	7.2%	?	-15.4%	-13.6%	-8.1%
O=C(Nc1cnn(Cc2ccc(F)cc2)c1)C(c1ccccc1)c1ccccc1	4.1%	-0.5%	79.4µM*	-8.4%	-8.6%	-4.7%
CN(Cc1ccsc1)C(=O)Cn1cc(Br)ccc1=O	16.0%	-0.3%	22.4µM*	-7.5%	-2.5%	-16.9%
COc1cc(/C=C(/C(=O)O)c2ccc(-c3ccccc3)cc2)cc(OC)c1OC	50.1µM*	-0.8%	27.4%	-21.6%	?	-10.8%
Cc1ccc(C2CC(=O)N3CN(c4ccc(Br)cc4)CSC3=C2C#N)o1 (stereo unspecified)	31.6µM*	-7.2%	?	1.7%	4.4%	-6.9%
O=C(OC1Cc2c(O)cc(O)cc2OC1c1cc(O)c(O)c(O)c1-c1c(C2Oc3cc(O)cc(O)c3CC2OC(=O)c2cc(O)c(O)c(O)c2)cc(O)c(O)c1O)c1cc(O)c(O)c(O)c1 (stereo unspecified)	/	/	/	/	/	0.501µM*
O=C(c1ccco1)N1CCN(C(=O)c2ccc(COc3ccc4c(c3)CCC4)o2)CC1	89.1µM*	1.1%	?	-5.0%[57.1 µM]	?	-4.9%
S=c1[nH]nc(COc2ccccc2)n1/N=C/C=C/c1ccccc1	26.4%	0.1%	18.3%	3.6%	-20.6%	-6.9%
C#CCNC(=O)C1=C[C@@H](c2ccccc2)C[C@@H](OCc2ccc(CO)cc2)O1	1.0%	-10.1%	38.3%	11.5%	-18.1%	-7.7%
Cc1cccc(CC2S/C(=N/N=C/c3ccco3)N(c3ccccc3)C2=O)c1 (stereo unspecified)	35.5µM*	-1.0%	-4.0%	-8.4%	-8.8%	-9.7%
Cc1ccc(N2C(=O)CCSC23C(=O)N(Cc2ccccc2)c2ccccc23)cc1F (stereo unspecified)	2.2%	-5.7%	-11.4%	/	-10.7%	-16.0%
CC(C)(C)c1ccc(C(=O)N/C(=C\c2ccco2)C(=O)O)cc1	?	-5.2%	40.9%	-10.3%	-15.5%	0.7%
CCn1c(=NC(=O)c2ccc(S(=O)(=O)N3CCCCC3)cc2)sc2cccc(OC)c21	-3.2%	9.8%	5.5%	/	-17.7%	-1.9%
O=C(CCN1C(=O)/C(=C/c2ccc(F)cc2)SC1=S)Nc1cc([N+](=O)[O-])ccc1O	44.7µM*	-2.2%	?	-4.2%	-0.3%	-9.1%[60.1 µM]
O=C1/C(=C/c2ccco2)CCc2ccccc21	?	-0.4%	29.7%	-0.5%	-20.7%	-5.5%
COc1ccc(CCNC(=O)CCc2nc3sc4c(c3c(=O)[nH]2)CCCC4)cc1	35.5µM*	-13.6%	?	-27.7%	?	-26.8%
O=C(O)c1ccccc1NS(=O)(=O)c1cccc(-n2sc3ccccc3c2=O)c1	?	89.1µM*	25.1µM*	11.2µM*	50.1µM*	-34.6%
COc1ccc(OC)c(NC(=O)COCc2cc(-c3ccco3)on2)c1	-6.9%	-20.7%	12.2%	/	0.0%	-2.7%
O=C(Cc1ccc(Oc2ccccc2)cc1)NO	/	-16.0%	38.2%	/	/	-18.3%
O=C(Nc1ccccc1F)C1CCCN(S(=O)(=O)c2ccc(-n3cnnn3)cc2)C1 (stereo unspecified)	4.8%	-4.3%	52.6%	13.5%	-6.7%	4.8%
O=c1c2cc(NC(=S)N3CCCC3)ccc2nc2n1CCCCC2	4.3%	0.9%	28.3%	-5.5%	-10.2%	-8.4%
Cc1c(NC(=O)C(C)OC(=O)c2c3c(nc4ccccc24)CCC3)c(=O)n(-c2ccccc2)n1C (stereo unspecified)	?	-2.9%	31.6µM*	?	50.1µM*	-24.2%

Screens (PubChem BioAssay)
